According to PubChem BioAssay (Tox21):
Values joined by “and” are separate entries in the source; they are usually repeats but may differ in a detail not shown here. Equal values may be shown once. Inconclusive results are not listed. Entries that show only a call come without a potency. Where a structure was tested more than once in an assay, its records may differ in their call. Active and inactive are the calls of the source. Unless noted, calls follow the shape of the dose curve; as a rule, active = well fitted curve in the direction sought with a large enough effect in the repeat runs; inconclusive = weak or mixed curves; inactive = no such curve, though single readings can be large; an effect the other way counts as inactive or inconclusive.

Columns and labels:
[1] = qHTS assay to test for compound auto fluorescence at 535 nm (green) in HEK293 cells (AID 720680)
[2] = qHTS assay to test for compound auto fluorescence at 460 nm (blue) in HEK293 cell free culture (AID 720681)
Method in brief: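 Blue fluorescence (Ex 405/Em 460 nm, triamterene-equivalent) was read immediately after pin transfer of compound or DMSO into medium (DMEM, 10% FBS) without cells.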

[3] = qHTS assay to test for compound auto fluorescence at 535 nm (green) in HEK293 cell free culture (AID 720682)
Method in brief: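 Green-label autofluorescence (485 nm excitation, 535 nm emission) measured on compound added to cell-free culture medium (DMEM, 10% FBS). Output is expressed relative to fluorescein.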

[4] = qHTS assay to test for compound auto fluorescence at 590 nm (red) in HEK293 cell free culture (AID 720683)
Method in brief: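 Red-channel autofluorescence of compounds in culture medium (DMEM, 10% FBS), no cells, measured at 540/590 nm. Rose Bengal sodium is the reference fluorophore for equivalence.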

[5] = qHTS assay to test for compound auto fluorescence at 590 nm (red) in HepG2 cell free culture (AID 720684)
Method in brief: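 No cells present: MEM + 10% FBS only. Compound pinned in, red label read (540/590 nm). Activity = fluorescence equivalent to Rose Bengal sodium.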

[6] = qHTS assay to test for compound auto fluorescence at 460 nm (blue) in HepG2 cell free culture (AID 720685)
Method in brief: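 Cell-free plates of MEM plus 10% FBS received 23 nL compound or DMSO vehicle; blue-channel (405/460 nm) intensity scored against triamterene as reference fluorophore.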

[7] = qHTS assay to test for compound auto fluorescence at 535 nm (green) in HepG2 cell free culture (AID 720686)
[8] = qHTS assay to test for compound auto fluorescence at 460 nm (blue) in HepG2 cells (AID 720687)
Method in brief: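 Blue-channel autofluorescence (Ex/Em 405/460 nm, triamterene-equivalent) was measured after 1 hr compound exposure at 37 C, 5% CO2. Cells were HepG2, plated overnight at 37 C in MEM plus 10% FBS.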

[9] = molecular target: Glucocorticoid receptor (Homo sapiens) (UniProt P04150); assay: qHTS assay to identify small molecule agonists of the glucocorticoid receptor (GR) signaling pathway (AID 720691; active = well fitted activation curve with a large enough effect in the signal ratio in the repeat runs, not every such curve was filed as active; the % refers to the signal ratio)
Method in brief: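 Agonist-mode qHTS in HeLa cells stably expressing a glucocorticoid-response-element beta-lactamase reporter. Fluorescence intensity read with FRET substrate (2 h, room temperature) after 18 h compound treatment at 37 C.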

[10] = molecular target: Glucocorticoid receptor (Homo sapiens) (UniProt P04150); assay: qHTS assay to identify small molecule antagonists of the glucocorticoid receptor (GR) signaling pathway (AID 720692; active = well fitted inhibition curve with a large enough effect in the signal ratio in the repeat runs, not every such curve was filed as active; the % refers to the signal ratio; also: potency is read from the fitted curve at half-maximal effect)
Method in brief: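 Inhibition of dexamethasone-driven (5 nM final) beta-lactamase expression was measured in GRE-reporter HeLa cells over 18 h at 37C. Fluorescence was read after 2 h with the B/G FRET substrate at room temperature.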

[11] = qHTS assay for identifying genotoxic compounds that show differential cytotoxicity against isogenic chicken DT40 cell lines with known DNA damage response pathways - wild type cell line (AID 743012); also: nearly all actives have a fitted effect of over 60% in size; also: potency is read from the fitted curve at half-maximal effect
Method in brief: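 Viability by ATP luminescence (CellTiter-Glo, 30 min RT) after 40 h compound treatment at 37 C/5% CO2, using 300 parental DNA repair-proficient DT40 cells per well.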

[12] = qHTS assay for identifying genotoxic compounds that show differential cytotoxicity against isogenic chicken DT40 cell lines with known DNA damage response pathways - Rev3 mutant cell line (AID 743014); also: nearly all actives have a fitted effect of over 55% in size; also: potency is read from the fitted curve at half-maximal effect
[13] = qHTS assay to identify small molecule antagonists of the androgen receptor (AR) signaling pathway - cell viability counter screen (AID 743033; also: nearly all actives have a fitted effect of over 45% in size; also: potency is read from the fitted curve at half-maximal effect)
[14] = molecular target: Androgen receptor (Homo sapiens) (UniProt P10275); assay: qHTS assay to identify small molecule antagonists of the androgen receptor (AR) signaling pathway (AID 743035; active = well fitted inhibition curve with a large enough effect in the signal ratio in the repeat runs, not every such curve was filed as active; the % refers to the signal ratio; also: potency is read from the fitted curve at half-maximal effect)
Method in brief: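 Antagonist mode: AR-bla HEK293 cells co-treated with test compounds and agonist R1881 for 16 h at 37C, 5% CO2. Beta-lactamase activity read as FRET fluorescence after 2 h room-temperature substrate loading.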

[15] = molecular target: Androgen receptor (Homo sapiens) (UniProt P10275); assay: qHTS assay to identify small molecule agonists of the androgen receptor (AR) signaling pathway (AID 743036; active = well fitted activation curve with a large enough effect in the signal ratio in the repeat runs, with a control signal flat, not every such curve was filed as active; the % refers to the signal ratio)
Method in brief: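 AR-UAS-bla HEK293 cells, plated 4 h before dosing, were treated with compound for 16 h at 37C. beta-Lactamase reporter read after 2 h with LiveBLAzer B/G FRET substrate at room temperature.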

[16] = molecular target: Androgen receptor (Homo sapiens) (UniProt P10275); assay: qHTS assay to identify small molecule agonists of the androgen receptor (AR) signaling pathway using the MDA cell line (AID 743040; also: nearly all actives have a fitted effect of over 20% in size); conditions: MDA-kb2 AR-luc cells, MMTV luciferase, 16 h; activity change: at 70.3 µM (top of the series), stronger effect = higher value
Method in brief: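 Stable MMTV-luciferase reporter in MDA-kb2 cells; note the promoter carries GR as well as AR response elements. 16 h compound treatment, 37C, 0% CO2; ONE-Glo luminescence endpoint.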

[17] = qHTS assay to identify small molecule antagonists of the androgen receptor (AR) signaling pathway using the MDA cell line - cell viability counter screen (AID 743041; also: nearly all actives have a fitted effect of over 45% in size; also: potency is read from the fitted curve at half-maximal effect)
Method in brief: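 Using the breast carcinoma line MDA-kb2 AR-luc, test chemicals were co-incubated with R1881 for 16 h; CellTiter-Fluor reagent, added at 15.5 h, provided a fluorescence measure of live cells.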

[18] = molecular target: Androgen receptor (Homo sapiens) (UniProt P10275); assay: qHTS assay to identify small molecule antagonists of the androgen receptor (AR) signaling pathway using the MDA cell line (AID 743042; also: nearly all actives have a fitted effect of over 55% in size; also: potency is read from the fitted curve at half-maximal effect)
Method in brief: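 Antagonist mode: compounds plus R1881 agonist added to MDA-kb2 AR-luc cells, incubated 16 h at 37C. Luciferase reporter luminescence quantified, with multiplexed CellTiter-Fluor readout for cell viability.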

[19] = qHTS assay to identify small molecule antagonists of the glucocorticoid receptor (GR) signaling pathway - cell viability counter screen (AID 720693); also: nearly all actives have a fitted effect of over 55% in size
[20] = qHTS assay for identifying genotoxic compounds that show differential cytotoxicity against isogenic chicken DT40 cell lines with known DNA damage response pathways - Rad54/Ku70 mutant cell line (AID 743015); also: nearly all actives have a fitted effect of over 60% in size; also: potency is read from the fitted curve at half-maximal effect

Sequence of Glucocorticoid receptor (Homo sapiens) (P04150 whole entry, looked up): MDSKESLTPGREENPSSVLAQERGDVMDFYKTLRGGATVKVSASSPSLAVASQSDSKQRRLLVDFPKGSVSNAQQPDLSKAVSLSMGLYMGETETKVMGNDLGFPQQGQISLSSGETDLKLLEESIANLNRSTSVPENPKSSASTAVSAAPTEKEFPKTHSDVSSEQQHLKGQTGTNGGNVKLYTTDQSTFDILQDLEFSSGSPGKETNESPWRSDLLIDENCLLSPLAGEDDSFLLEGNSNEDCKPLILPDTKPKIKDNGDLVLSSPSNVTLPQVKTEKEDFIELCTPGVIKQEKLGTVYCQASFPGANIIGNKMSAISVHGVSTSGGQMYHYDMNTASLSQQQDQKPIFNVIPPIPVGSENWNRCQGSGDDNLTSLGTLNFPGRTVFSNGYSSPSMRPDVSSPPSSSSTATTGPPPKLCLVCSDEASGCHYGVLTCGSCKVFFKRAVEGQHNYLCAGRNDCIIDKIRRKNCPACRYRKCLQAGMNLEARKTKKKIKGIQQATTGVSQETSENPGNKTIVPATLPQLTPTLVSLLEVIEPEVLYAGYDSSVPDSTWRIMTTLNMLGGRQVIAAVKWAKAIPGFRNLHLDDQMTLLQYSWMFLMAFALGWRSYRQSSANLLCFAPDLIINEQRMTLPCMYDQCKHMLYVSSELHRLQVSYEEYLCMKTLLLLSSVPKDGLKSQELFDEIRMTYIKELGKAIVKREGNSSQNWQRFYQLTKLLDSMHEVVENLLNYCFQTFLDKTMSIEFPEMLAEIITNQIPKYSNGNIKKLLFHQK
Sequence of Androgen receptor (Homo sapiens) (P10275 whole entry, looked up): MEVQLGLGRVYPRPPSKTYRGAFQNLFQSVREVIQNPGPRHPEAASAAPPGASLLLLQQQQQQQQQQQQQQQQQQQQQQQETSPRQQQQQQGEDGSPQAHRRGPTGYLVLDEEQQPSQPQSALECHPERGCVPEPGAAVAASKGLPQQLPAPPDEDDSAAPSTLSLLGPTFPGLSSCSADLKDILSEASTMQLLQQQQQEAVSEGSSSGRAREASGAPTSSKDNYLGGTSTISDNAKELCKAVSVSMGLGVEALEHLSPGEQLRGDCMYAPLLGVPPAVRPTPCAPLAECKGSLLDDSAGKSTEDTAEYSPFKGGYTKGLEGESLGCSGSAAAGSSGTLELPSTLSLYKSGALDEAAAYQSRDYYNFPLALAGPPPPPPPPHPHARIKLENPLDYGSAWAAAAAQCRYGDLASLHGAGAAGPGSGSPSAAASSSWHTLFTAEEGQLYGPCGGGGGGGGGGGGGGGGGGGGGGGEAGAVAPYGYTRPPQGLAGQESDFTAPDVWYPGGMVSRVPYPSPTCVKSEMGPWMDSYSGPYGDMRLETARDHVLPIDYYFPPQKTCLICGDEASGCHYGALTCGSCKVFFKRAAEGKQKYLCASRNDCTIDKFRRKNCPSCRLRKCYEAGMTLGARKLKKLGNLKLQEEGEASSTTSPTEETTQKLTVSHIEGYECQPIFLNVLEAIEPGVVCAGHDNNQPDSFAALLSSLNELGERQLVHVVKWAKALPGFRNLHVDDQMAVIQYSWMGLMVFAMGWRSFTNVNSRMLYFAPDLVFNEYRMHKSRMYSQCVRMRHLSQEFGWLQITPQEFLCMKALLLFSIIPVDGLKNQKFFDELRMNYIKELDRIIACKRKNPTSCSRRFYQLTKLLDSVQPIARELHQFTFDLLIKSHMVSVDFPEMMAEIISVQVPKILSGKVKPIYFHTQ

| SMILES | outcome [1] | outcome [2] | outcome [3] | outcome [4] | outcome [5] | outcome [6] | outcome [7] | outcome [8] | Potency [9] | Potency [10] | Potency [11] | Potency [12] | Potency [13] | Potency [14] | Potency [15] | Potency [16] | Potency [17] | Potency [18] | Potency [19] | Potency [20] |
| --- | --- | --- | --- | --- | --- | --- | --- | --- | --- | --- | --- | --- | --- | --- | --- | --- | --- | --- | --- | --- |
| CCCCCBr | inactive | inactive | inactive | inactive | inactive | inactive | inactive | inactive | inactive | inactive | inactive | inactive | inactive | inactive | inactive | inactive | inactive | inactive |  |  |
| CCC[N+](CCC)(CCC)CCC | inactive | inactive | inactive | inactive | inactive | inactive | inactive | inactive |  |  | inactive | inactive | inactive |  |  |  | inactive |  | inactive | inactive |
| c1ccc2c(c1)-c1cccc3cccc-2c13 | inactive | inactive | inactive | inactive | inactive | inactive | inactive | inactive |  |  | inactive | inactive and 61.1 µM (active) | inactive |  |  |  | inactive |  |  |  |
| N#CC(C#N)=Cc1ccc(O)c(O)c1 | inactive | inactive | inactive | inactive | inactive | inactive | inactive | inactive |  |  | 13.3 µM (active) | 26.6 µM (active) | inactive |  |  | inactive |  | inactive | inactive | 26.6 µM (active) |
| C[N+]1(CCC(C(N)=O)(c2ccccc2)c2ccccc2)CCCCC1 | inactive | inactive | inactive | inactive | inactive | inactive | inactive | inactive | inactive | inactive | inactive | inactive | inactive |  |  |  | inactive |  |  | inactive |
| CCCCCCCCCCCCN(C)C | inactive | inactive | inactive | inactive | inactive | inactive | inactive | inactive | inactive | inactive | inactive | inactive |  |  |  |  | inactive |  |  | inactive |
| CCOP(=S)(S)OCC | inactive | inactive | inactive | inactive | inactive |  | inactive | inactive | inactive | inactive |  | inactive | inactive | inactive |  | inactive | inactive | inactive |  | inactive |
| COc1ccc2c(c1OC)C(=O)O[C@H]2[C@@H]1c2cc3c(cc2CCN1C)OCO3 | inactive | inactive | inactive | inactive | inactive |  | inactive | inactive |  |  |  | inactive | inactive | inactive | inactive | inactive | inactive | inactive | inactive | inactive |
| C1CS1 | inactive | inactive | inactive | inactive | inactive | inactive |  | inactive |  |  | inactive | inactive | inactive |  |  |  | inactive |  | inactive | inactive |
| CCCC1CCCCN1 (stereo not drawn) | inactive | inactive | inactive | inactive | inactive | inactive |  | inactive |  |  | inactive | inactive |  |  |  |  | inactive |  |  |  |
| C[CH2][Hg][S]c1ccccc1C(=O)O | inactive | inactive | inactive | inactive | inactive | inactive |  | inactive |  |  | 376 nM (active) and 172 nM (active) | 596 nM (active) and 137 nM (active) | 10.7 µM (active) and 4.9 µM (active) | 9.52 µM (active) and 3.09 µM (active) |  | inactive | 9.87 µM (active) and 8.63 µM (active) | 9.44 µM (active) and 7.7 µM (active) |  | 266 nM (active) and 109 nM (active) |
| Nc1ccc2c(c1)Cc1ccccc1-2 | inactive | inactive | inactive | inactive | inactive | inactive |  | inactive | inactive |  |  |  | inactive |  |  |  |  |  |  |  |
| O=P(OCC(Br)CBr)(OCC(Br)CBr)OCC(Br)CBr (stereo not drawn) | inactive | inactive | inactive | inactive | inactive | inactive |  | inactive | inactive | 55.7 µM (active) | 41.1 µM (active) | 55.2 µM (active) and 20.6 µM (active) |  | 14 µM (active) | inactive | inactive | inactive |  |  | 25.9 µM (active) |
